# Test results: the supplement of paper PMC8975748
# Structures can show the parent of a compound that is named as a salt.
# System: Saccharomyces cerevisiae BY4741 SeMeCo community
# Experiment: z-score of subpopulation abundance vs DMSO median, subpopulation auxotrophic for L; higher = larger share of this subpopulation than in DMSO controls
# Details: 10 µM; 24 h; SM minimal medium; subpopulation (auxotrophy): L
# Procedure: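 Fluorescent four-plasmid SeMeCo (self-establishing metabolically cooperating S. cerevisiae BY4741 community; plasmids pH-mRuby2, pL-mWasabi, pU-eCFP, pM-TagRFP657) was grown 24 h in minimal SM medium with each Selleck FDA-approved drug at 10 µM in 384-well plates. Cells were fixed and imaged by high-content confocal microscopy. For each auxotrophic subpopulation (and the prototroph), a z-score gives the deviation from the DMSO vehicle-control population median.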
row,Structure (SMILES),z-score of subpopulation abundance
1,CC[C@@H](CO)NCCN[C@@H](CC)CO [Ethambutol 2HCl],0.27
2,CC(C)[N+](C)(CCOC(=O)C1c2ccccc2Oc2ccccc21)C(C)C [Propantheline bromide],-0.57
3,O=c1cc(-c2ccc(O)c(O)c2)oc2cc(O)cc(O)c12 [Luteolin],1.23
4,NCCc1ccc(O)c(O)c1 [Dopamine HCl],-1.11
5,CCCCNC(=O)NS(=O)(=O)c1ccc(C)cc1 [Tolbutamide],-0.55
6,O=C(Cn1cnnn1)N[C@@H]1C(=O)N2C(C(=O)O)=C(CSc3nncs3)CS[C@H]12 [Ceftezole sodium],-0.77
7,CCc1nn(CCCN2CCN(c3cccc(Cl)c3)CC2)c(=O)n1CCOc1ccccc1 [Nefazodone hydrochloride],0.67
8,CCC(C)n1ncn(-c2ccc(N3CCN(c4ccc(OCC5COC(Cn6cncn6)(c6ccc(Cl)cc6Cl)O5)cc4)CC3)cc2)c1=O (stereo not given) [Itraconazole],0.48
9,CCOC(=O)C1=C(COCCN)NC(C)=C(C(=O)OC)C1c1ccccc1Cl (stereo not given) [Amlodipine],4.02
10,O=C1CC2(CCCC2)CC(=O)N1CCCCN1CCN(c2ncccn2)CC1 [Buspirone HCl],0.76
11,C#CCN(C)Cc1ccccc1 [Pargyline hydrochloride],0.76
12,Nc1nc(N)c2nc(-c3ccccc3)c(N)nc2n1 [Triamterene],3.9
13,O=C(O)Cc1ccccc1Nc1c(Cl)cccc1Cl [Diclofenac Sodium],-0.21
14,C[C@@H](c1ncncc1F)[C@](O)(Cn1cncn1)c1ccc(F)cc1F [Voriconazole],-2.55
15,O=C(NCCO[N+](=O)[O-])c1cccnc1 [Nicorandil],0.07
16,NCC[C@H](O)C(=O)N[C@@H]1C[C@H](N)[C@@H](O[C@H]2O[C@H](CN)[C@@H](O)[C@H](O)[C@H]2O)[C@H](O)[C@H]1O[C@H]1O[C@H](CO)[C@@H](O)[C@H](N)[C@H]1O [Amikacin disulfate],0.46
17,CC1(C)S[C@@H]2[C@H](NC(=O)[C@H](N)c3ccccc3)C(=O)N2[C@H]1C(=O)O [Ampicillin sodium],0.09
18,CC(c1cc2ccccc2s1)N(O)C(N)=O (stereo not given) [Zileuton],0.85
19,C#C[C@]1(O)CC[C@H]2[C@@H]3CCC4=Cc5oncc5C[C@]4(C)[C@H]3CC[C@@]21C [Danazol],-0.15
20,Cc1nnc(SCC2=C(C(=O)O)N3C(=O)[C@@H](NC(=O)Cn4cc(Cl)c(=O)c(Cl)c4)[C@H]3SC2)s1 [Cefazedone],-0.83

row,Structure (SMILES),z-score of subpopulation abundance
1,Nc1ccc(S(=O)(=O)Nc2ncccn2)cc1 [Sodium sulfadiazine],0.56
2,COc1cnc(NS(=O)(=O)c2ccc(N)cc2)nc1 [Sulfameter],-0.37
3,CC(C(=O)O)c1ccc2c(c1)CC(=O)c1ccccc1S2 (stereo not given) [Zaltoprofen],-0.47
4,OC(c1cc(C(F)(F)F)nc2c(C(F)(F)F)cccc12)C1CCCCN1 (stereo not given) [Mefloquine HCl],0.1
5,CCCCCCCCCC(=O)N[C@@H](Cc1c[nH]c2ccccc12)C(=O)N[C@H](CC(N)=O)C(=O)N[C@@H](CC(=O)O)C(=O)N[C@@H]1C(=O)NCC(=O)N[C@@H](CCCN)C(=O)N[C@@H](CC(=O)O)C(=O)N[C@H](C)C(=O)N[C@@H](CC(=O)O)C(=O)NCC(=O)N[C@H](CO)C(=O)N[C@@H]([C@H](C)CC(=O)O)C(=O)N[C@@H](CC(=O)c2ccccc2N)C(=O)O[C@@H]1C [Daptomycin],0.51
6,CCCCCNC(=N)N/N=C/c1c[nH]c2ccc(OC)cc12 [Tegaserod Maleate],2.04
7,Cc1ncc([N+](=O)[O-])n1C [Dimetridazole],-1.34
8,C[C@]12CC[C@@H]3c4ccc(OS(=O)(=O)O)cc4CC[C@H]3[C@@H]1CCC2=O [Estropipate],-0.9
9,COC(=O)Nc1nc2cc([S+]([O-])c3ccccc3)ccc2[nH]1 (stereo not given) [Oxfendazole],-1.92
10,CCCCCCCCc1ccc(CCC(N)(CO)CO)cc1 [Fingolimod],-1.22
11,COCC(=O)Nc1cc(Sc2ccccc2)ccc1N=C(NC(=O)OC)NC(=O)OC [Febantel],-0.03
12,CCN(CC)CCOc1ccc2c(c1)C(=O)c1cc(OCCN(CC)CC)ccc1-2 [Tilorone dihydrochloride],-0.72
13,CC(Cc1ccc(O)c(O)c1)C(C)Cc1ccc(O)c(O)c1 (stereo not given) [Nordihydroguaiaretic acid (NDGA)],0.06
14,O=C(O)CCC(=O)Nc1ccc(S(=O)(=O)Nc2nccs2)cc1 [Succinylsulfathiazole],-0.22
15,NC12CC3CC(CC(C3)C1)C2 [Amantadine],0.99
16,COc1ccnc(C[S+]([O-])c2nc3cc(OC(F)F)ccc3[nH]2)c1OC (stereo not given) [Pantoprazole],0.22
17,C[C@H]1COc2c(N3CCN(C)CC3)c(F)cc3c(=O)c(C(=O)O)cn1c23 [Levofloxacin hydrate],1.32
18,CN[C@H]1C(=O)N[C@@H]2Cc3ccc(cc3)Oc3cc4cc(c3O[C@@H]3O[C@H](C(=O)O)[C@@H](O)[C@H](O)[C@H]3NC(=O)CCCCCCCCC(C)C)Oc3ccc(cc3Cl)[C@@H](O)[C@@H]3NC(=O)[C@H](NC(=O)[C@@H]4NC(=O)[C@@H](NC2=O)c2cc(cc(O)c2Cl)Oc2cc1ccc2O)c1ccc(O)c(c1)-c1c(O[C@H]2O[C@H](CO)[C@@H](O)[C@H](O)[C@@H]2O)cc(O)cc1[C@@H](C(=O)NCCCN(C)C)NC3=O [Dalbavancin],-0.21
19,COc1ccc(C(C)=O)c(O)c1 [Paeonol],0.17
20,OCCN1CCN(CCCN2c3ccccc3Sc3ccc(C(F)(F)F)cc32)CC1 [Fluphenazine dihydrochloride],1.3
